# This is part of a sample that, as a whole, favours compounds with a hit. Of some 83,000 tested, about 20% had one in any assay.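 Activity criterion: percent growth below 10, measured after cells in 96-well plates were exposed to a single compound concentration for 48 hours.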 Unmarked numbers belong to inactive results. Active and inactive are the calls of the source.
# What was measured:
# Assay in all cases: NCI-60 one-dose screen, 48 h (100 = growth as untreated, 0 = no growth, -100 = all killed)
# Details in all cases: 10 µM unless noted
# DU-145 prostate = tested on: DU-145 prostate
# K-562 leukemia = tested on: K-562 leukemia
# MALME-3M melanoma = tested on: MALME-3M melanoma
# MDA-MB-231 breast = tested on: MDA-MB-231 breast
# RXF 393 renal = tested on: RXF 393 renal
# SF-268 CNS = tested on: SF-268 CNS
# SF-295 CNS = tested on: SF-295 CNS
# SF-539 CNS = tested on: SF-539 CNS
# UACC-257 melanoma = tested on: UACC-257 melanoma
# M14 melanoma = tested on: M14 melanoma
SMILES,growth (DU-145 prostate),growth (K-562 leukemia),growth (MALME-3M melanoma),growth (MDA-MB-231 breast),growth (RXF 393 renal),growth (SF-268 CNS),growth (SF-295 CNS),growth (SF-539 CNS),growth (UACC-257 melanoma),growth (M14 melanoma)
CCCC/C=N/NC(=S)NCc1ccccc1,106%,91.7%,97%,98.8%,106%,102%,102%,94%,91.2%,87.4%
Nc1nc(Nc2ccccc2SSc2ccccc2Nc2nc(N)nc(-c3ccc(C(F)(F)F)cc3)n2)nc(-c2ccc(C(F)(F)F)cc2)n1,73.4%,55%,93%,67.4%,78.6%,50.4%,65.5%,88.2%,106%,72.5%
COc1cc(/C=N/NC(=O)c2cnn3c2NC(c2ccccc2)C3)ccc1Oc1ccccc1 (stereo not given),30.2%,16.8%,27.4%,44.3%,29.3%,45.2%,0.968% (active),9.71% (active),41.6%,18.2%
Brc1ccc2[nH]cc(-c3cncn3CCc3ccccc3)c2c1,68.1%,27.3%,65%,65.4%,38.1%,50.3%,37.7%,65.2%,48.3%,53.3%
N#CC1C(C#N)C2c3ccccc3C=CN2C1C(=O)c1ccc(Br)cc1 (stereo not given),97.8%,99.8%,100%,92.2%,105%,95.1%,96.8%,89.3%,103%,104%
CCCOc1ccc(/C=N/Nc2cc(C)nc3ccc(Br)cc23)cc1,86.8%,11.5%,112%,92.9%,83.4%,102%,81%,83.9%,98.7%,80.3%
N#Cc1c(NCc2ccccc2I)sc2c1CCCCC2,102%,95.3%,87.5%,85.4%,93.6%,93.7%,97.3%,97.3%,93.7%,97.3%
CCc1c(Cl)nc(N)nc1Nc1ccc(C)c(C)c1,99.5%,96.5%,100%,97.3%,93.9%,97.9%,93.2%,100%,105%,104%
COc1ccc(C(=O)NNc2nc(Cl)nc(N3CCN(C(c4ccccc4)c4ccccc4)CC3)n2)cc1,67.7%,-16.5% (active),46.3%,-1.74% (active),9.64% (active),86.6%,96.8%,33.4%,65.2%,31.3%
COc1cccc(-c2nc3occn3c2-c2ccnc(NCCCNS(=O)(=O)c3ccc(C(F)(F)F)cc3)n2)c1,89.2%,69.8%,95.8%,90.1%,79.6%,75%,95.2%,89.5%,84.5%,85.6%
CCCOC(=O)N[C@H]1CCc2cc(OC)c(OC)c(OC)c2-c2ccc(SC)c(=O)cc21,-18.3% (active),7.7% (active),35.4%,-8.18% (active),19.5%,22.6%,17.3%,-21.5% (active),71.8%,6.23% (active)
O=C(N/N=C/c1cc2ccccc2n2nnnc12)Nc1ccccc1,103%,95.1%,106%,105%,103%,101%,104%,106%,111%,102%
O=[N+]([O-])CC(c1ccccc1F)c1c[nH]c2ccccc12 (stereo not given),97.2%,17.9%,66.9%,56.5%,80%,80.4%,67.9%,76.3%,87.1%,52.3%
CCCCCN1C=C/C(=C\C(=O)n2ccc3ccccc32)c2ccccc21,101%,75%,81.7%,93.2%,103%,92.5%,87.7%,102%,97.9%,92%
COc1cc(OC)cc(C(=O)C[n+]2cccc3cc[nH]c32)c1,115%,98%,99.1%,98.4%,83.8%,97%,101%,101%,-43.7% (active),96.3%
COc1cc2nc(-c3ccc(C(F)(F)F)cc3)cc(OCCCN3CCCC3)c2cc1OC,41.7%,24.6%,51.2%,25.7%,44.4%,45.5%,-28.3% (active),45.8%,22.7%,-38.4% (active)
CC(C)(C)c1cc(/C=N/NC(=O)c2ccccc2NC(=O)c2cccs2)c(O)c(C(C)(C)C)c1,32.5%,13.1%,49.6%,44.3%,64.6%,24.6%,40%,51.7%,38.6%,27.6%
COc1ccc(C(=O)CSc2nc(-c3cc(OC)ccc3OC)cc(-c3ccc(Cl)cc3)c2C#N)cc1,65.9%,77.9%,-6.38% (active),33.2%,26.5%,59.2%,18.5%,30.5%,58%,48.6%
CCCCCN1C=C/C(=C\C(=O)N(C)c2ccc(Oc3ccccc3)cc2)c2ccccc21,103%,48.8%,83.7%,76.9%,85.8%,87.8%,81.1%,92.8%,74.2%,94.1%
C/C(=N\Nc1cc(C)nc2ccc(Br)cc12)c1ccc([N+](=O)[O-])cc1,64.8%,11.3%,123%,59.4%,68.6%,97.8%,49.4%,-43.6% (active),107%,84.6%
O=C(O)c1ccc(NCc2cn(-c3ccc(C(F)(F)F)cc3)nc2-c2ccc(C(=O)O)cc2)cc1,115%,105%,127%,111%,112%,97.8%,100%,97%,109%,106%
COc1cc(/C(C)=C(\c2ccc(Cl)cc2)c2ccc(OCCN(C)C)cc2)ccc1F,67.9%,8.38% (active),-7.62% (active),50.8%,60.5%,70.8%,89.7%,71.7%,-4.66% (active),31.5%
O=C(CNCCN1CCOCC1)N1c2cccc3cccc(c23)N(C(=O)CNCCN2CCOCC2)C1c1cn(-c2ccccc2)nc1-c1cccc([N+](=O)[O-])c1,87.8%,-21.4% (active),-87.3% (active),54.4%,47.9%,69.6%,100%,63.3%,90.3%,-16.1% (active)
CN(C)CCn1c2ccc(Br)cc2c2nc3ccccc3nc21,27%,12.1%,51.3%,30.3%,39.4%,43.1%,26.8%,27.3%,46%,30%
C#CCNC(=O)c1cccc2c1cc(C)n2-c1nc2c(c(NCc3ccccc3)n1)CCCC2,5.22% (active),6.56% (active),-59% (active),-69.7% (active),-68.1% (active),-23.6% (active),-68.2% (active),-23.4% (active),-30.5% (active),-39.2% (active)
